IMPase inh – IMPase inhibition in cells. P97697. CHO-M1 cells, IP1 accumulation, HTRF TR-FRET ratio. inhibition (IP1 accumulation), % at 46.1 µM. 120,000 tested, under 10 active. AID 901; active means well fitted curve in the direction sought with a large enough effect in the signal ratio, not every such curve was filed as active; inconclusive means small, poorly fitted or top-dose-only effect, or a change in a side signal; inactive means no such curve, though single readings can be large or run the other way; the % refers to the signal ratio;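 further: cells stimulated with carbachol in lithium chloride buffer; plate controls were DMSO basal wells for no effect and reference inhibitor wells for full effect; higher means more IMPase inhibition seen as more IP1 and lower FRET ratio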
Target sequence (P97697 whole entry, looked up): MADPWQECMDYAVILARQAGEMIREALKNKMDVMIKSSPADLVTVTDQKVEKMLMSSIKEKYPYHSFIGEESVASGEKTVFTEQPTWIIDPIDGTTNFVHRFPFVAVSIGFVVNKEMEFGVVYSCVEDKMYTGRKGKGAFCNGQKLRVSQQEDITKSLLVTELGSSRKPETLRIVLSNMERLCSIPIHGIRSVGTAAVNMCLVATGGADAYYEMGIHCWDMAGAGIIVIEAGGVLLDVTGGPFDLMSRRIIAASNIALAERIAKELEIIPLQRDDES
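Cellular IMPase inhibition is scored as a rise in cytosolic IP1, detected by competitive TR-FRET between d2-labelled IP1 and a europium anti-IP1 antibody. M1-expressing CHO cells were stimulated with carbachol for 30 min at 37C, with lithium (50 mM LiCl) present in the buffer.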
HPGD block – inhibitors of human 15-hydroxyprostaglandin dehydrogenase (HPGD) | P15428 | purified HPGD, NADH fluorescence kinetic, PGE2 substrate | Potency, µM, inactives show at the top dose activity change, negative = inhibition, hits mostly inhibitors | 150,000 tested, 4.3% active | AID 894; further: potency means the concentration at half of the fitted maximal effect
Target sequence (P15428 whole entry, looked up): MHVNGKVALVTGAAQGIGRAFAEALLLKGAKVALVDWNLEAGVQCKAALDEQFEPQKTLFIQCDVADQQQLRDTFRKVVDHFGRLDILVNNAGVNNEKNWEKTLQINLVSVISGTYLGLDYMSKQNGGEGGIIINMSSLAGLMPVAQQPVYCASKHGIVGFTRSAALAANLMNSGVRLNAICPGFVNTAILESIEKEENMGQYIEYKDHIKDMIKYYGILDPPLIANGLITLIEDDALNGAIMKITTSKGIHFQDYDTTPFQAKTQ
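20 nM HPGD preincubated 15 min at room temperature with compound in 50 mM Tris-HCl pH 8, 0.01% Tween 20. Started with 1 mM NAD+ and 30 uM prostaglandin E2; NADH fluorescence (360/450 nm) read 5 times over 30-s intervals, last minus first.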
PNC assembly inh – blocks assembly of the perinucleolar compartment. PC3M PTB-GFP, PNC prevalence imaging, 16 h; stronger effect = lower value. activity change (PNC), negative = inhibition, % at 10 µM. 140,000 tested, 3.1% active. AID 2417;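 active means readout at or below -70, meaning at least 70% loss of cells showing the perinucleolar compartment, a nuclear body marking cancer cells; inconclusive means readout between -30 and a set limit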;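 further: plate controls were DMSO wells for no effect and camptothecin positive control wells for full effect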
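PC3M cells stably expressing PTB-GFP, 750–1000 cells/well, treated 16 h at 37 °C with compound (23 nl of library stock), in duplicate. After paraformaldehyde fixation and Hoechst stain, imaged at 20x; PNC prevalence scored by image analysis.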
IMPase Li inh – IMPase inhibition in cells with lithium potentiation | CHO-M1 cells, IP1 TR-FRET (IP-One), carbachol + lithium | Potency, µM (series often up to 59.4 µM), for inactives: at the top dose activity, negative = IMPase inhibition, hits mostly inhibitors | 210,000 tested, 0.35% active | AID 1457; active means well fitted inhibition curve with a large enough effect; inconclusive means small, poorly fitted or top-dose-only effect; inactive means no such curve, though single readings can be large or run the other way;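 further: IP1 builds up when IMPase is blocked and the TR-FRET signal falls; potency means the concentration at half of the fitted maximal effect; plate controls were basal vehicle for no effect and high inhibitor control for full effect; nearly all actives have a fitted effect of over 50% in size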
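Lithium-sensitised IP1 accumulation assay; M1-expressing CHO cells treated 30 min at 37C with compound. Competitive antibody detection by time-resolved FRET followed a 10 min room-temperature lysis step.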
ALDH1A1 inh – inhibitors of human aldehyde dehydrogenase 1A1. Purified ALDH1A1, NADH fluorescence, propionaldehyde substrate. AID 1030. 220,000 tested, 7.3% active. P00352. Potency, µM (highest dose often 75.3 µM), for the others: at the top dose activity, negative = inhibition, hits mostly inhibitors;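 further: potency means the concentration at half of the fitted maximal effect; plate controls were no enzyme wells and a reference inhibitor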
An asterisk follows results filed as active; ? = inconclusive; · = no result given; [ ] = remark or other dose. This is a sample that favours compounds with a hit; in the whole collection about 11% have one here. Unless noted, the call rests on the fitted dose curve; in most records, active means well fitted inhibition curve with a large enough effect (not every such curve was filed as active); inconclusive means small, poorly fitted or top-dose-only effect, or another doubt; inactive means no such curve, though single readings can be large or run the other way. Unless noted, on the % scale 0 is the no-effect control and ±100 the full control effect.

SMILES	IMPase inh	HPGD block	PNC assembly inh	IMPase Li inh	ALDH1A1 inh
CC(=O)c1ccc(OC(=O)CCc2nc3ccccc3s2)cc1	·	·	·	0%	-2%
O=C(COc1ccc(S(=O)(=O)N2CCCC2)cc1Cl)NCc1ccc2c(c1)OCO2	21	-16%	-107*	34%[38.3 µM]	5µM*
CO[C@H]1C[C@@H](O[C@@H]2[C@H](C)[C@H](O[C@@H]3O[C@@H](C)C[C@@H](N(C)C)[C@@H]3O)[C@H](C)C[C@]3(CO3)C(=O)[C@H](C)[C@H](O)[C@H](C)[C@H](C)OC(=O)[C@@H]2C)O[C@@H](C)[C@H]1O	1[20.6 µM]	2%	·	-2%	-2%[20.9 µM]
Cc1onc(-c2ccccc2Cl)c1C(=O)N1CCN(C(=O)c2ccco2)CC1	-1	-7%	-24	-16%[38.3 µM]	22µM*
CCC1(C)Cc2ccccc2-c2[nH][nH]c(=O)c21 (configuration not stated)	·	·	·	4%	4%
CCOC(=O)c1c(NC(C)=O)sc2c1CCC(C=O)=C2Sc1ccccc1	10	35µM*	33	50%[38.3 µM]	5µM*
S=c1[nH]c2ccc(Cl)cc2s1	·	·	·	·	1.3µM*
Cc1ccc(Nc2nc(CSc3nnnn3-c3ccccc3)cs2)cc1	0	-13%	-13	4%[38.3 µM]	8.9µM*
COC(=O)c1ccc(C(=O)OC)c(NC(=O)c2c(-c3ccccc3)noc2C)c1	7	·	·	·	·
CC1CCCCN1S(=O)(=O)c1cnc(Cl)c(Br)c1 (configuration not stated)	·	-22%	?	5%	2.5µM*
CCOc1ccc2[nH]c(=O)c(CN(Cc3ccco3)Cc3nnnn3Cc3ccccc3)cc2c1	9	?	-17	24%[38.3 µM]	?
COc1ccc(-c2cc(-c3n[nH]c(=S)n3-c3ccccc3OC)[nH]n2)cc1	·	11µM*	47	2%	?
O=C(c1cccc(S(=O)(=O)Nc2ccccc2F)c1)N1CCN(c2ccccc2F)CC1	·	·	·	3%	?
Fc1ccc(CSc2nc3ncc(Br)cc3[nH]2)cc1	3	0.63µM*	12	14µM*	7%
CCOc1ccc(NS(=O)(=O)c2ccc3[nH]cc(C(=O)NC(C)CC)c(=O)c3c2)cc1 (configuration not stated)	7	-12%	?	17%[38.3 µM]	-3%
CCOC(=O)C1CCCN(Cc2c(Cl)cccc2Cl)C1 (configuration not stated)	0	11%	?	-9%[38.3 µM]	?
CCc1cccc(OCCN2CCCC2)c1	·	-6%	?	9%	22µM*
CC1=CC(=O)OC1Cc1ccc2ccccc2n1 (configuration not stated)	·	-29%	·	0%	?
Cc1nc2ccccc2c(=O)n1NC(=O)c1c(O)c2c(n(CC(C)C)c1=O)CCCC2	?	-16%	-94*	11%	-12%
CN(C)C(CNC(=O)CN1C(=O)NC2(CCc3ccccc32)C1=O)c1ccco1 (configuration not stated)	7	-10%	?	28%[38.3 µM]	-4%
COC(=O)C(Cc1c[nH]c2ccccc12)NC(=O)COc1ccc(Cl)cc1Cl (configuration not stated)	-3	·	·	·	·
CCS(=O)(=O)c1ccc2oc(SCC(=O)NC3CCCC(C)C3C)nc2c1 (configuration not stated)	3	32µM*	?	49%[38.3 µM]	3%
CCCCC[C@H](CC(=O)NO)C(=O)N[C@@H](C(=O)N1CCC[C@H]1CO)C(C)C	8	·	·	·	·
Cc1cc2oc(=O)cc(CN3CCCCC3C)c2c(C)c1Cl (configuration not stated)	6	·	?	·	?
Cc1nc2cc(C(=O)O)ccc2n1C1CCCCC1	-10	-7%	-100*	3%	11%
SMILES	IMPase inh	HPGD block	PNC assembly inh	IMPase Li inh	ALDH1A1 inh
COc1ccc(N=C/C=C2/C=C(c3ccccc3)OC(C)(C)O2)cc1	·	·	·	17%	1.4µM*
COc1ccc(CC(=O)OCC(=O)Nc2ncc(Cl)cc2Cl)cc1	1	-5%	20	-8%[38.3 µM]	3%
COc1ccccc1/C=C/C(=O)NC(=S)Nc1ccc(S(=O)(=O)N(C)c2ccccc2)cc1	2	-22%	-18	-24%[38.3 µM]	28µM*
Cc1ccc(N2CCN(C(=O)C3CCC(CNS(=O)(=O)c4ccc(Br)s4)CC3)CC2C)cc1 (configuration not stated)	-2	·	·	·	·
COc1ccc(NC(=O)N2CC[C@@]3(CCCN(C(=O)c4cccc(F)c4)C3)C2)cc1	·	-10%	·	9%	18µM*
Cc1ccc(N(C(=O)Nc2ccccc2)C2=NCC(C)S2)cc1 (configuration not stated)	4[1.84 µM]	11µM*	23	14%[38.3 µM]	-6%
CC(C)n1nnc2cc(C(=O)O)ccc21	·	?	·	5%	-4%
CCOC(=O)Cn1c(S(=O)(=O)Cc2ccc(F)cc2)nc(-c2ccccc2)c1-c1ccccc1	3	-14%	-3	16%[38.3 µM]	2%

Screening results: PubChem BioAssay, National Center for Advancing Translational Sciences (NCATS)
